# Reference: PubChem BioAssay (NCI)
# The panel holds about 83,000 compounds, 20% with a hit somewhere; the sample as a whole holds those more often.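 Cell lines were cultured in 96-well plates, exposed to a single compound concentration, and assessed for percent growth 48 hours later.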 A number with no mark means an inactive call. Calls of active or inactive are those of the source. The calls were made as follows: active = growth percent below 10; inactive = the rest.
# Test system: HL-60(TB) leukemia
# Assay: NCI-60 one-dose screen, 48 h (100 = growth as untreated, 0 = no growth, -100 = all killed)
# Conditions: 10 µM unless noted
row,SMILES,growth
1,COc1cccc(CNc2c3ccccc3nc3ccccc23)c1,40.9%
2,O=c1[nH]c(CN2CCN(c3cccc(Cl)c3)CC2)nc2cc(Cl)ccc12,116%
3,Cc1ccccc1CNc1c2ccccc2nc2ccccc12,15.3%
4,O=C(Nc1ccc2c(c1)OCCO2)C(=O)c1c[nH]c2ccccc12,13.7%
5,CN1CCc2c(c3ccccc3c3ccccc23)C1,35.1%
6,COc1cc(F)c(F)c(Nc2ccc(I)cc2F)c1NS(=O)(=O)C1(C[C@H](O)CO)CC1,23.9%
7,c1ccc(Cc2cccc[n+]2C(c2ccccc2)c2ccccc2)cc1,4.63% (active)
8,COc1ccc(S(=O)(=O)N2CCN(C)CC2)cc1NC(=O)c1[nH]c(C)c2c1CCCCC2=O,8.16% (active)
9,COc1ccc(-n2c(N)c(-c3nc4ccccc4[nH]3)cc(C#N)c2=O)cc1,99%
10,CCOC(=O)c1nc2c3ccccc3ccn2c1C(=O)OC,94.9%
11,CCCCNc1ccc(-c2ccc(NCCCC)cc2)cc1,45.4%
12,NC(=O)SCC(=O)NNc1ccccc1,101%
13,CCCCCCCCCc1ccc(OC(C)=O)cc1,108%
14,COc1ccc(OCC(=O)OC(C)C)cc1,90%
15,COc1ccc(C2=NN(C(=O)COc3ccc(Cl)cc3)C(O)(c3cc(F)c(Cl)cc3Cl)C2)cc1 (stereo unspecified),95%
16,O=C(Nc1nc(-c2ccc(Cl)cc2)cs1)c1cc(-c2ccc(Br)cc2)nc2ccc(Cl)cc12,-24.7% (active)
17,COc1ccc(/C=C/C(=O)N2CCC(O)CC2)cc1OC1CCCC1,101%
18,COc1cc(OC)c(/C=C/c2ccc3ccccc3[n+]2C)c(OC)c1,-29.5% (active)
19,Cc1ccc(/C=C/C(=O)c2ccc(-n3cc(CN4CCN(c5cc6c(cc5F)c(=O)c(C(=O)O)cn6C5CC5)CC4)nn3)cc2)cc1,98.8%
20,COc1ccc(C(=O)c2cc(C)c(OC)c(C)c2)c(OC)c1OC(=O)C(Cl)Cl,-35.7% (active)
21,CN1CCc2nc3sc(C(N)=O)c(N)c3c(-c3cccs3)c2C1,7.35% (active)

row,SMILES,growth
1,O=C(c1ccccc1)c1ccc(C2CCCCC2)cc1,101%
2,Cc1ccc2nc3c(nc2c1)-c1cccc2cccc-3c12,93.5%
3,CCCCCCCCCCC(C[N+](C)(C)C/C=C/c1ccccc1)C(O)c1ccccc1 (stereo unspecified),-48.9% (active)
4,CN(Cc1ccccc1)Cc1ccccc1,93.4%
5,O=C(Cc1n[nH]c(=O)c2ccccc12)OCc1c(Cl)cccc1Cl,33.7%
6,Nc1ncn(C2OC(CO)C(O)C2O)c(=O)n1 (stereo unspecified),-44.6% (active)
7,CCC(=O)Nc1ccccc1C#C/C=C\C#Cc1ccccc1SC,-16.2% (active)
8,COc1cc(-c2cc3cnccc3c3nc(N)c4ccncc4c23)cc(OC)c1OC,40.4%
9,O=C1C2C(C(=O)N1CC[Se][Se]CCN1C(=O)C3C(C1=O)[C@H]1C=C[C@@H]3C1)[C@H]1C=C[C@@H]2C1 (stereo partly specified),-54.7% (active)
10,CC(C)(C)n1cc(-c2ccnc(NCCNS(=O)(=O)c3cccc4ccccc34)c2)c(-c2cccc(O)c2)n1,71%
11,Cc1ccc2nc(-c3ccc(N=Cc4ccccc4O)cc3)sc2c1,77.7%
12,CN1CCN(C(=O)OCc2nc3c(N4CCOCC4)nc(Cl)nc3n2C)CC1,-53.4% (active)
13,O=C1C(Cl)=C(Nc2ccc(S(=O)(=O)c3ccc(NC4=C(Cl)C(=O)c5ccccc5C4=O)cc3)cc2)C(=O)c2ccccc21,32.7%
14,CCCCc1nc(Cl)c(C2CC(c3ccc(S(N)(=O)=O)cc3)=NN2c2cc(Cl)cc(Cl)c2)[nH]1 (stereo unspecified),9.72% (active)
15,C[N+]1=C(/C=C/c2ccc(O)c3ncccc23)C(C)(C)c2ccccc21,32.5%
16,C=C(C)C1CCC2(C)OC2C1 (stereo unspecified),95.6%
17,COc1ccc(C(=O)Cn2c(C(=O)c3ccc(Cl)cc3)nc3ccccc32)cc1,42.2%
18,CC(=O)O[C@@H]1C[C@]2(C(C)C)O[C@@]1(C)[C@@H]1CCC(C)=C1[C@@H]2OC(=O)/C=C/c1ccccc1,78.8%
19,O=C(N=c1n(-c2ccccc2)nc2n1CCN2C1=NCCN1C(=O)c1ccc(Cl)cc1)c1ccc(Cl)cc1,51.2%
20,O=C1Nc2ccc(Cl)cc2/C1=C/c1ccc[nH]1,102%
